# Assay results: ChEMBL document CHEMBL2218924, “A broad activity screen in support of a chemogenomic map for kinase signalling research and drug discovery” (Biochem J, 2013)
# Experiments:
# [1] = target: T1, Serine/threonine-protein kinase 3 (Homo sapiens) (UniProt Q13188); settings: at 1 µM
# T1 sequence (whole entry): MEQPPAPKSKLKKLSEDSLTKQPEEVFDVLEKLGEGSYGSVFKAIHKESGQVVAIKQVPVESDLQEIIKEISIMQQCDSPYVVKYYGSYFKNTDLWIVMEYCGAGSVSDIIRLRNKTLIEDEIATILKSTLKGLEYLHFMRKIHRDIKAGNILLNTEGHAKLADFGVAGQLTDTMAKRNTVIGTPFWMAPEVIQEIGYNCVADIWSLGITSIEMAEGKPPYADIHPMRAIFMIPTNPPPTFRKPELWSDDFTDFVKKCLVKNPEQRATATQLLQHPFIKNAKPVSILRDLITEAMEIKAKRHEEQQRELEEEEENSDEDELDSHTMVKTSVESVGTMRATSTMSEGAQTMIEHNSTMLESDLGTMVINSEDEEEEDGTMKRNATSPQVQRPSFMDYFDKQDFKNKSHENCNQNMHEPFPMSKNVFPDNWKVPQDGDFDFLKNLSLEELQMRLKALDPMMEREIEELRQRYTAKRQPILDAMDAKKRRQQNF
# [2] = target: T1, Serine/threonine-protein kinase 3 (Homo sapiens); settings: at 10 µM
# [3] = target: Serine/threonine-protein kinase 24 (Homo sapiens) (UniProt Q9Y6E0); settings: at 1 µM
# [4] = target: Serine/threonine-protein kinase 24 (Homo sapiens) (UniProt Q9Y6E0); settings: at 10 µM
# [5] = target: T2, Tyrosine-protein kinase Mer (Homo sapiens) (UniProt Q12866); settings: at 1 µM
# T2 sequence (whole entry): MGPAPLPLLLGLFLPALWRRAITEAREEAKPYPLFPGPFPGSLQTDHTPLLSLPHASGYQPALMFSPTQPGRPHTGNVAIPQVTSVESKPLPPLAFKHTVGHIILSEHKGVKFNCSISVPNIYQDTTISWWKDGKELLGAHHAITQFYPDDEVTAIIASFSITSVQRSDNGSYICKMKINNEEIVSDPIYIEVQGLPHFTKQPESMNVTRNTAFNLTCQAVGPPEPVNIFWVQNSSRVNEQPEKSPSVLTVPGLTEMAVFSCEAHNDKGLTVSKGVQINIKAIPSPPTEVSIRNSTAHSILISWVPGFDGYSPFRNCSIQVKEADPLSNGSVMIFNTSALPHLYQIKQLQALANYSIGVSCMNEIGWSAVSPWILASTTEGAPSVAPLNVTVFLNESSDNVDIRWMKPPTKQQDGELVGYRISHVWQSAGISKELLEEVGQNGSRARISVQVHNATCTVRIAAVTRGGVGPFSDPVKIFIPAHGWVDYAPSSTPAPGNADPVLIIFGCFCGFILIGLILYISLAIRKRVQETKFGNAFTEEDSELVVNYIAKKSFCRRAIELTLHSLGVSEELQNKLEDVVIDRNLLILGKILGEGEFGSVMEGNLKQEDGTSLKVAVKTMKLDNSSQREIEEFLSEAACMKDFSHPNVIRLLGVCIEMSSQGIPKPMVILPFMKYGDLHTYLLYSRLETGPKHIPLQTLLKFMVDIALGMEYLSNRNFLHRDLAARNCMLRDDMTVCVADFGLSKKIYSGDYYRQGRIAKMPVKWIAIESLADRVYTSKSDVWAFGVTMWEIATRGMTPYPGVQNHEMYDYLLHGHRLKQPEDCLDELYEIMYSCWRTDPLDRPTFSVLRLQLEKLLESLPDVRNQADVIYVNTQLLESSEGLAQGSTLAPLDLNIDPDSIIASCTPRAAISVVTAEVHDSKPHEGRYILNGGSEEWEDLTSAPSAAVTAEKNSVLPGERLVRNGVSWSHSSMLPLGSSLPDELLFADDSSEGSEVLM
# [6] = target: T2, Tyrosine-protein kinase Mer (Homo sapiens); settings: at 10 µM
# [7] = target: Hepatocyte growth factor receptor (Homo sapiens) (UniProt P08581); settings: at 1 µM
# [8] = target: Hepatocyte growth factor receptor (Homo sapiens) (UniProt P08581); settings: at 10 µM
# [9] = target: MAP kinase-interacting serine/threonine-protein kinase 2 (Homo sapiens) (UniProt Q9HBH9); settings: at 1 µM
# [10] = target: MAP kinase-interacting serine/threonine-protein kinase 2 (Homo sapiens) (UniProt Q9HBH9); settings: at 10 µM
# [11] = target: T3, Muscle, skeletal receptor tyrosine-protein kinase (Homo sapiens) (UniProt O15146); settings: at 1 µM
# T3 sequence (whole entry): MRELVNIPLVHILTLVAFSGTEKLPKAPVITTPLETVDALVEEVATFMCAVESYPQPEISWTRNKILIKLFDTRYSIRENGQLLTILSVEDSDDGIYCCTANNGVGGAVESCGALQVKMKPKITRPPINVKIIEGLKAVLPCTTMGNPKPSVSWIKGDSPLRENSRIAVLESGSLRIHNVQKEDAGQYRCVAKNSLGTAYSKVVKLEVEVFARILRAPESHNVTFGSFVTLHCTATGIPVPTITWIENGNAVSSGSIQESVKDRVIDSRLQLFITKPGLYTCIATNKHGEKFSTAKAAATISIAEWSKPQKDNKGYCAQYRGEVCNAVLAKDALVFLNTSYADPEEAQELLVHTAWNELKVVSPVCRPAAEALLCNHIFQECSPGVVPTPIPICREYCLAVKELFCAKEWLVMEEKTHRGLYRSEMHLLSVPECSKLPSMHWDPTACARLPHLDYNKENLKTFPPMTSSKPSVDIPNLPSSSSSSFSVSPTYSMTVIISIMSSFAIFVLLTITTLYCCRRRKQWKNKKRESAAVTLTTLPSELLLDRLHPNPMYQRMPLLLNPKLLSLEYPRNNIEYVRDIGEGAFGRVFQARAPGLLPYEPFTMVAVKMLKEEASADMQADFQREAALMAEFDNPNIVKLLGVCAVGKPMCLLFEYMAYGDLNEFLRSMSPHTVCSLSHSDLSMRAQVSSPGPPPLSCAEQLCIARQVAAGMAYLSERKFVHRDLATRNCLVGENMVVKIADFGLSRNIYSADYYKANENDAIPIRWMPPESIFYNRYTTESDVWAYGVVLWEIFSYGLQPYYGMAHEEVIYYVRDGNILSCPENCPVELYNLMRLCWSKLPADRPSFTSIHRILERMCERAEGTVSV
# [12] = target: T3, Muscle, skeletal receptor tyrosine-protein kinase (Homo sapiens); settings: at 10 µM
# [13] = target: T4, Serine/threonine-protein kinase Nek11 (Homo sapiens) (UniProt Q8NG66); settings: at 1 µM
# T4 sequence (whole entry): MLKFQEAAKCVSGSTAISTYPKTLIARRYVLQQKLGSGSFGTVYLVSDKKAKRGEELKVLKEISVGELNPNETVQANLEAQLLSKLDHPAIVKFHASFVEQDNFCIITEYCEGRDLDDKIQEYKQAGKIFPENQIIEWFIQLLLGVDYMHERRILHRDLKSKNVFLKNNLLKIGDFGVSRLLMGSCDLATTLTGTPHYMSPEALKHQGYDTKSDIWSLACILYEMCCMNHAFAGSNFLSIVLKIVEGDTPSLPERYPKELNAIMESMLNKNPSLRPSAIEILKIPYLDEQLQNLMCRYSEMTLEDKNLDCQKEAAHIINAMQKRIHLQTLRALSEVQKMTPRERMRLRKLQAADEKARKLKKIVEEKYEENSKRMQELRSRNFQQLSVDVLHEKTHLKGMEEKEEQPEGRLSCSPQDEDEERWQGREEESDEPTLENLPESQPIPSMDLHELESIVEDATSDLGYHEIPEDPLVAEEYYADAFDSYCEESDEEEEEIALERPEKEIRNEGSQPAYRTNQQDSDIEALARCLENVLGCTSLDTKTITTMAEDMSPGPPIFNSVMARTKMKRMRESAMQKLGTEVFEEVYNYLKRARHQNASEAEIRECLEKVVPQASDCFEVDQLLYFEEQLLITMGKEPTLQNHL
# [14] = target: T4, Serine/threonine-protein kinase Nek11 (Homo sapiens); settings: at 10 µM
# [15] = target: T5, Serine/threonine-protein kinase Nek2 (Homo sapiens) (UniProt P51955); settings: at 1 µM
# T5 sequence (whole entry): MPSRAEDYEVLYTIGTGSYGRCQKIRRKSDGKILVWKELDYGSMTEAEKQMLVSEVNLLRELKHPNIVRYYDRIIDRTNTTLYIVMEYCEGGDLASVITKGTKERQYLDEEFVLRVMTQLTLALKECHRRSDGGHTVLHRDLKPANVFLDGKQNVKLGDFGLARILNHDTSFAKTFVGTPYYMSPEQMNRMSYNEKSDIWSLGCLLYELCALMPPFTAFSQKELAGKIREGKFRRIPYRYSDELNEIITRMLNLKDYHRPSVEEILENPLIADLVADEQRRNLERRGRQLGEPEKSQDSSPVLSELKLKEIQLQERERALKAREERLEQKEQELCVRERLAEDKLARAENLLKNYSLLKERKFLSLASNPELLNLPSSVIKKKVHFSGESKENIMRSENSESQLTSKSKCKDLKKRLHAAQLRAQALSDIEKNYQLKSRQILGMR
# [16] = target: T5, Serine/threonine-protein kinase Nek2 (Homo sapiens); settings: at 10 µM
# [17] = target: T6, Serine/threonine-protein kinase Nek3 (Homo sapiens) (UniProt P51956); settings: at 1 µM
# T6 sequence (whole entry): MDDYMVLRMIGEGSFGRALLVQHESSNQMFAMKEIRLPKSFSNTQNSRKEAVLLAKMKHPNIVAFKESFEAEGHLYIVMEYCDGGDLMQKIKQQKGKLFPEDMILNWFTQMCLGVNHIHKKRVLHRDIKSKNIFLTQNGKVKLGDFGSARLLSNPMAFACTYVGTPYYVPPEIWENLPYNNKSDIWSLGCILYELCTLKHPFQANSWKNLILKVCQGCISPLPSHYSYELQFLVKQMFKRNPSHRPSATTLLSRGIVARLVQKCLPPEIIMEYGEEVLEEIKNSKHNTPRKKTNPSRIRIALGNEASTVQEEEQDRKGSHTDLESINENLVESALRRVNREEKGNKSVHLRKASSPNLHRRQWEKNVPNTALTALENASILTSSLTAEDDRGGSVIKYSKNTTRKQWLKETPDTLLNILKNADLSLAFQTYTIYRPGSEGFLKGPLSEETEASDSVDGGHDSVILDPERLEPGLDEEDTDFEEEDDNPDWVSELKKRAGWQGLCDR
# [18] = target: T6, Serine/threonine-protein kinase Nek3 (Homo sapiens); settings: at 10 µM
# [19] = target: Serine/threonine-protein kinase tousled-like 2 (Homo sapiens) (UniProt Q86UE8); settings: at 1 µM
# [20] = target: Serine/threonine-protein kinase tousled-like 2 (Homo sapiens) (UniProt Q86UE8); settings: at 10 µM
# MAP kinase-interacting serine/threonine-protein kinase 2 (Homo sapiens), sequence (Q9HBH9 whole entry, looked up): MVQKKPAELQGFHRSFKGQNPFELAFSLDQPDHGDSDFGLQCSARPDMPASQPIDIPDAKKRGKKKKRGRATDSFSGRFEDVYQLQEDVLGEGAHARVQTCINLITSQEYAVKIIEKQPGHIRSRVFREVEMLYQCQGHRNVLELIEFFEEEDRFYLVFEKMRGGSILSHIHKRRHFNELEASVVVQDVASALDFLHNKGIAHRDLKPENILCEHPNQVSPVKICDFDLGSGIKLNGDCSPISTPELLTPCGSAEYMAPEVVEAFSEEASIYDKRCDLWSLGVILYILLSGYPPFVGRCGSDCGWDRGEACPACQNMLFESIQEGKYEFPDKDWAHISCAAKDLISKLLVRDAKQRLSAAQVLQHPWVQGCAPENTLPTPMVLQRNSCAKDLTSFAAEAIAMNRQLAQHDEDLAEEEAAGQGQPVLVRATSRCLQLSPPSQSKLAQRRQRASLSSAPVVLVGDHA
# Serine/threonine-protein kinase tousled-like 2 (Homo sapiens), sequence (Q86UE8 whole entry, looked up): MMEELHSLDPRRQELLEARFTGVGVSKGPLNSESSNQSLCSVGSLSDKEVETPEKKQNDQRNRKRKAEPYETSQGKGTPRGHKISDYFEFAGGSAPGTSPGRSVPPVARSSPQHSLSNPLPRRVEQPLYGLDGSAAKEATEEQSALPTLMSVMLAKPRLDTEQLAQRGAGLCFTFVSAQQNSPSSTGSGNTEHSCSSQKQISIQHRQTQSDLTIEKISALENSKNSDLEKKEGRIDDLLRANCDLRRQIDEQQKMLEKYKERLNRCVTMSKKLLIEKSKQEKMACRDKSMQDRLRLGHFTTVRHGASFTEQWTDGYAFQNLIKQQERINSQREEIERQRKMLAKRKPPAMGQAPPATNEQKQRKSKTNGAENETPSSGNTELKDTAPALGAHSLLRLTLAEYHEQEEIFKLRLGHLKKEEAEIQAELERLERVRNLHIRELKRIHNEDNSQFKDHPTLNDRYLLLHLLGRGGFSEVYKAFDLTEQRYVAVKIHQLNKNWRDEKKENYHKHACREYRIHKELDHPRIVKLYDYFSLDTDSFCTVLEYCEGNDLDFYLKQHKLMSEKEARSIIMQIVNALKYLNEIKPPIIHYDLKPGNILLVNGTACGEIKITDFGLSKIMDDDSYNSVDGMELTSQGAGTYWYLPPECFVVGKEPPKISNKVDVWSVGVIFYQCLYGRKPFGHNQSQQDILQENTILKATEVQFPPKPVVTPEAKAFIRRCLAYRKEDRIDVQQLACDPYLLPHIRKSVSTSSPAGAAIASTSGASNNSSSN
# Hepatocyte growth factor receptor (Homo sapiens), sequence (P08581 whole entry): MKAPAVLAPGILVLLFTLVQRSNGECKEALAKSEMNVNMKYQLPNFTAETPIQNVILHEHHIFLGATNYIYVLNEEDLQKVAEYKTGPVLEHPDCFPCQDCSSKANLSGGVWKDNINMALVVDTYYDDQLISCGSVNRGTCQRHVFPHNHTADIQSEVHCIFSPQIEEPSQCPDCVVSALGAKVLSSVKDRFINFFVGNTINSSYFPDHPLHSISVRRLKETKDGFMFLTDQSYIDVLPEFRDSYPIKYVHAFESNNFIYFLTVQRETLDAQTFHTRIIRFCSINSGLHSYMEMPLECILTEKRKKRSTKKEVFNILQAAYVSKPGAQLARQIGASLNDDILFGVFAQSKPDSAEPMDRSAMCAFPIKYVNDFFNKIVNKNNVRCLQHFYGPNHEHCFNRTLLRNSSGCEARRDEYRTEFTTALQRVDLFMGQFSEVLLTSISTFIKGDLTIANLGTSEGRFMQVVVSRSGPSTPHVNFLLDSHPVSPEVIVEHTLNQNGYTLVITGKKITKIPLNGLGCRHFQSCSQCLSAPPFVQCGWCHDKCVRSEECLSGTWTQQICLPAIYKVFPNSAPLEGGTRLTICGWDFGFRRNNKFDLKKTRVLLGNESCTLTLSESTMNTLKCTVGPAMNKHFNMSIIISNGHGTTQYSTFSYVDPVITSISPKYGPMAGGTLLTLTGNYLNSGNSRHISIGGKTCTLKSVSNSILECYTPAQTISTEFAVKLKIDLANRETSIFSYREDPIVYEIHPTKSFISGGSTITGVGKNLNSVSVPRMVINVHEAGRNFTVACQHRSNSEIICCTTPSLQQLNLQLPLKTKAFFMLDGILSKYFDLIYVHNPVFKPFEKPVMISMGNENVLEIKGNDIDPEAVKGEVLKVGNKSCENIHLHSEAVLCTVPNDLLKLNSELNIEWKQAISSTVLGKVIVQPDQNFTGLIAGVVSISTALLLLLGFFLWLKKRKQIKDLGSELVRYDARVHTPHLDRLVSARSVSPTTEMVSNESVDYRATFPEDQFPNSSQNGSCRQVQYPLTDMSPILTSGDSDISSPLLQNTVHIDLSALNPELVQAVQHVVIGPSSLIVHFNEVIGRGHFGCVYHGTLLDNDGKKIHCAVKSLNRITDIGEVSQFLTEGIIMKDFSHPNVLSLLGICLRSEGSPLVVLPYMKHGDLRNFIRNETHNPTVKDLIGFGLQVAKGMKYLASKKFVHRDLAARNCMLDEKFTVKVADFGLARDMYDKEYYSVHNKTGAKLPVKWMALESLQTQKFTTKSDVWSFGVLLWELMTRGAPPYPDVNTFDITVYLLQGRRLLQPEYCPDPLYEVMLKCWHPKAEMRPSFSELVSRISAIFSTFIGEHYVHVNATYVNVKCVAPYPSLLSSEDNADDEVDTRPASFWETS
# Serine/threonine-protein kinase 24 (Homo sapiens), sequence (Q9Y6E0 whole entry, looked up): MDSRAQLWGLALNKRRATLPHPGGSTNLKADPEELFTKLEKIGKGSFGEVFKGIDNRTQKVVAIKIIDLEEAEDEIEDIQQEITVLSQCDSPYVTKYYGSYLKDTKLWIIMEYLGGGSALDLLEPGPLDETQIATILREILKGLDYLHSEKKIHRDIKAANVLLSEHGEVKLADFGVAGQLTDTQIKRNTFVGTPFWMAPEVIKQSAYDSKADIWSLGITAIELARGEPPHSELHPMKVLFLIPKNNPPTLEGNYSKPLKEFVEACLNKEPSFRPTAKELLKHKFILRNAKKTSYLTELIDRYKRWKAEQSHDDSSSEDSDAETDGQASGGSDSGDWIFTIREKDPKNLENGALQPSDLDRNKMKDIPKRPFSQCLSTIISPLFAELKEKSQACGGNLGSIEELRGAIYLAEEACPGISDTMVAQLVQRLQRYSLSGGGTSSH
Structure (SMILES),residual activity [1] [%],residual activity [2] [%],residual activity [3] [%],residual activity [4] [%],residual activity [5] [%],residual activity [6] [%],residual activity [7] [%],residual activity [8] [%],residual activity [9] [%],residual activity [10] [%],residual activity [11] [%],residual activity [12] [%],residual activity [13] [%],residual activity [14] [%],residual activity [15] [%],residual activity [16] [%],residual activity [17] [%],residual activity [18] [%],residual activity [19] [%],residual activity [20] [%]
CCOc1cc2ncnc(Nc3cccc(Br)c3)c2cc1OCC,103,71,61,47,84,31,58,33,21,7,95,70,104,89,77,93,118,88,98,95
Nc1nc(Nc2ccc(S(N)(=O)=O)cc2)nn1C(=S)Nc1c(F)cccc1F,0,1,0,1,-1,-1,3,0,6,14,0,0,51,30,91,71,6,3,4,-1
O=Nc1c(-c2c(O)[nH]c3ccccc23)[nH]c2ccccc12,6,0,42,10,-2,-3,86,13,62,18,58,5,70,18,93,83,86,94,60,14
CC(C)n1cnc2/c(=N/c3cccc(Cl)c3)nc(NCCO)[nH]c21,71,36,62,29,54,10,87,47,95,77,75,35,43,58,85,64,76,68,82,68
O=c1c2ccccc2[nH]c(=S)n1CCN1CCC(=C(c2ccc(F)cc2)c2ccc(F)cc2)CC1,120,93,71,69,106,88,136,89,112,103,116,91,106,98,86,106,104,42,104,94
O=[N+]([O-])c1ccc(-c2nc(-c3ccc(F)cc3)c(-c3ccncc3)[nH]2)cc1,110,99,83,82,101,107,128,98,109,106,102,92,57,75,99,100,90,92,107,101
CO[C@H]1[C@@H](OC)C[C@H](C)[C@@H](OC)C2=CC(=O)C=C(NC(=O)/C(C)=C/C=C/[C@H](OC)[C@@H](OC(N)=O)/C(C)=C/[C@@H]1C)C2=O,110,102,68,72,105,93,114,82,104,107,104,85,97,97,95,84,101,76,90,95
